The results in this text go back to PubChem BioAssay AID504329 (Southern Research Specialized Biocontainment Screening …, 2011).

The inhibition is the drop in the measured response relative to a control, in per cent.

Molecules are shown by their SMILES. Where “and” joins values, the source holds several entries; their conditions need not be identical. Identical values can stand only once. In all, about 340,000 compounds went through this assay and about 1,000 (0.29%) were called active. These entries were drawn from the full list. Measured potencies and affinities stand elsewhere. A number with no mark means an inactive call. Rule as the data show it: inconclusive = inhibition above about 27% without an active follow-up result; inactive = below that.

A short description of this assay: NS1A inhibition, H1N1 influenza, cell based functional assay (AID 504329). To be noted: percent inhibition, at 12.5 µM, hits give high values.
In the case of `Cc1cc(C)c2c(c1)-c1c(ssc1=S)C(C)(C)N2C(=O)CSc1nncn1C`, the inhibition is 9.33%.
To `O=c1[nH]c(=O)n(Cc2ccco2)c(O)c1/C=N/N1CCCCCC1` belongs 12.8%; to `CCN(CC(=O)Nc1c(F)cccc1F)C(=O)CSCc1c(C)noc1C`, -12.8%.
The same measure for `COCCn1c(C)cc(C(=O)COC(=O)CNC(=O)c2ccccc2)c1C`: 4.38%; for `O=C(c1cccc(C(F)(F)F)c1)C1CCCN(C(=O)c2cc(C3CC3)[nH]n2)C1` (centres undefined): -9.76%.
To `CS(=O)(=O)Nc1ccc(C(=O)Nc2ccccc2C(=O)NCc2ccco2)cc1` belongs -1.06%; to `Nc1nnc(CC(=O)N/N=C/c2ccc([N+](=O)[O-])cc2)s1`, -6.47%; to `O=C(CSc1ccccn1)N/N=C/c1cc([N+](=O)[O-])ccc1O`, 21.2%.
For `O=C(Cn1cncn1)N/N=C/c1ccccc1Cl`, the inhibition was -0.24%.
The same measure for `O=C(N/N=C/c1cc([N+](=O)[O-])ccc1O)c1cc(-c2ccccc2)nc2ccccc12`: 15.9%; for `O=C(Cn1cncn1)N/N=C/c1cccc2ccccc12`: -2.86%.
To `Cc1cc(C(=O)N/N=C/c2ccc([N+](=O)[O-])cc2)c2ccccc2n1` belongs 8.83%.
The same measure for `Nc1nnc(CC(=O)N/N=C/c2cc([N+](=O)[O-])cc(Br)c2O)s1`: 7.8%.
Turning to `O=C(CCC(=O)Nc1ccc(Br)cc1)N/N=C/c1cc([N+](=O)[O-])ccc1O`, the inhibition was -1.12%.
Turning to `CC(OC(=O)C12CC3CC(CC(O)(C3)C1)C2)C(N)=O` (centres undefined), the inhibition was -5.93%.
To `Cc1cc(C)n(-c2ccc(C(=O)Nc3ccc(N4CCOCC4)cc3)cc2)n1` belongs -0.85%.
To `CC(Oc1ccc(Cl)cc1Cl)c1nc(-c2ccc(NC(=O)c3ccncc3)cc2)no1` (centres undefined) belongs 6.94%.
The same measure for `CCOC(=O)N1CCN(S(=O)(=O)c2ccc(C)c(C)c2C)CC1`: -2.44%.
Regarding `C=C[C@@H]1CN2CCC1C[C@@H]2[C@@H](O)c1ccnc2ccc(OC)cc12` (some centres undefined), the inhibition is -0.14% and 2.49%.
To `CCCCOc1ccc(CCC(=O)N/N=C/c2ccco2)cc1` belongs -16.9%.
To `O=c1c(-c2ccnn2-c2ccc(F)cc2)cnc2n1CCS2` belongs 11.8%; to `O=C(Nc1c2c(nn1-c1ccc(Cl)cc1)CS(=O)(=O)C2)C1CC1`, -8.81%.
The same measure for `O=C(CSc1nnc(-c2ccc(Cl)cc2)n1-c1ccc(Cl)cc1)N/N=C/c1ccco1`: -4.44%; for `COc1ccc(N2CC(C(=O)N/N=C/c3ccc([N+](=O)[O-])cc3)CC2=O)cc1` (centres undefined): 3.03%; for `COc1ccc(N2CC(C(=O)Nc3ccc([N+](=O)[O-])cc3Br)CC2=O)cc1` (centres undefined): -1%.
Take `O=C(N/N=C/c1cc(Br)ccc1O)c1cccc(N2CCCC2=O)c1`: the inhibition was -7.38%.
To `O=C(N/N=C/c1ccc([N+](=O)[O-])cc1)c1cccc(N2CCCC2=O)c1` belongs -4.45%.
The same measure for `O=C1NCCCC1C(=O)N/N=C/c1ccccc1O` (centres undefined): 1.62%; for `O=C1NCCCC1C(=O)N/N=C/c1ccccc1[N+](=O)[O-]` (centres undefined): 4.74%.
